Assays:
Assay in all cases: log2 ratio of Biotin-Ahx-Ub-VS probe labelling (fragment/DMSO); higher = less target engagement (more negative = stronger competition), active = hit call of the paper (q ≤ 0.05, log2 ratio ≤ -1)
Details in all cases: compound concentration: 200 uM; treatment time: 3 h
OTUD6B = target: T1, OTUD6B (UniProt Q8N6M0)
T1 sequence (whole entry): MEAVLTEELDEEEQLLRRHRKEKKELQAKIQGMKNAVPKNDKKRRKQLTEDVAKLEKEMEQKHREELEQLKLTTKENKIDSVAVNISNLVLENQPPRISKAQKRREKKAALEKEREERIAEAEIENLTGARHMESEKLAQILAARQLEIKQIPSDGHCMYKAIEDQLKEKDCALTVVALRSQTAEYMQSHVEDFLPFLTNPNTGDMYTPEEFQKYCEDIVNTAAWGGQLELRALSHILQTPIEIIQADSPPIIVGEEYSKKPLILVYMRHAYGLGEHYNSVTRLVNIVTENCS
Summary of the method: (§1)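 Triplicate samples of HEK293T lysate, 495 µg each, received fragment at 200 µM or vehicle for 3 h, followed by Biotin-Ahx-Ub-VS (0.5 µM final) for 1 h. After NeutrAvidin enrichment of labelled DUBs and LysC/trypsin digestion, peptides were run by diaPASEF LC-MS/MS. The values are average log2 fragment/vehicle ratios from global-median-normalised Spectronaut label-free quantities, tested by unpaired t-test on proteins having ≥2 unique peptides.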

OTUD7B = target: T2, OTUD7B (UniProt Q6GQQ9)
T2 sequence (whole entry): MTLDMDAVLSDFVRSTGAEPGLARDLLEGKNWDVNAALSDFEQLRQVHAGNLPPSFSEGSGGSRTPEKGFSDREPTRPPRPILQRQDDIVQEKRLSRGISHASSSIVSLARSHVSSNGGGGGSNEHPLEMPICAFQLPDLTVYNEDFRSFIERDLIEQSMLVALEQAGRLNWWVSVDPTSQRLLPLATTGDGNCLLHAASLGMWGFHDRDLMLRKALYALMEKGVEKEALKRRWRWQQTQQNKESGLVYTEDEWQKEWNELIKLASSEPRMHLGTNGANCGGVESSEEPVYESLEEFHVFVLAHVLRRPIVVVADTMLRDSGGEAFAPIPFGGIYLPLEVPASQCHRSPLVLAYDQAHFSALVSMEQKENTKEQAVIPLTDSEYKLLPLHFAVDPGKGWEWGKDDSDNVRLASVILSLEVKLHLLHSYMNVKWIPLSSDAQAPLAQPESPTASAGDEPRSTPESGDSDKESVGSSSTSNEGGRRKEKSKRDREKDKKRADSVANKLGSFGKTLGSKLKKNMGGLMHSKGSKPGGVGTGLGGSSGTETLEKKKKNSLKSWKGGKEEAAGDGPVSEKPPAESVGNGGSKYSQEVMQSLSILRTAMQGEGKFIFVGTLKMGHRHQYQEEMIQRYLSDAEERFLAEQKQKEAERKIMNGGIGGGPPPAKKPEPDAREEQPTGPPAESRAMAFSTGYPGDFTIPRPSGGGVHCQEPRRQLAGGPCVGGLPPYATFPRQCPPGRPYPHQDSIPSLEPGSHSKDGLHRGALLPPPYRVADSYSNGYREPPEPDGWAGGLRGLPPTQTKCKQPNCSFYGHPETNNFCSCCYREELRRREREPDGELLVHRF
Summary of the method: as §1

PRPF8 = PRPF8 (UniProt Q6P2Q9)
Summary of the method: as §1

PSMD7 = target: T3, PSMD7 (UniProt P51665)
T3 sequence (whole entry): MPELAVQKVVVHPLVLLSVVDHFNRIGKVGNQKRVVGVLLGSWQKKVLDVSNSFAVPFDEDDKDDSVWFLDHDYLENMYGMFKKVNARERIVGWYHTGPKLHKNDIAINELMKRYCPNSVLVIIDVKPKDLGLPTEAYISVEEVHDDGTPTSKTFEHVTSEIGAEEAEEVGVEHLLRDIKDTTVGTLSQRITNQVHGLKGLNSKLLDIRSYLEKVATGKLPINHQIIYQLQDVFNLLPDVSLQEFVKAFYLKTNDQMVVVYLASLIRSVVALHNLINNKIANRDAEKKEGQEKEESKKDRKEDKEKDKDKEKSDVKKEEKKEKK
Summary of the method: as §1

UCHL1 = UCHL1 (UniProt P09936)
Chain of UCHL1 (P09936 whole entry, looked up): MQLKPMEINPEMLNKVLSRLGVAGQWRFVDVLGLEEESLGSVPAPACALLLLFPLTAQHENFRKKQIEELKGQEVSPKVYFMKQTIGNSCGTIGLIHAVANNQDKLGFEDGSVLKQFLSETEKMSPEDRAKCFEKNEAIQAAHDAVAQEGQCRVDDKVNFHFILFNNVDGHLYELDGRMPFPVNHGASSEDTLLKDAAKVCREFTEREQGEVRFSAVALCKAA
Summary of the method: as §1

UCHL3 = target: T4, UCHL3 (UniProt P15374)
T4 sequence (whole entry): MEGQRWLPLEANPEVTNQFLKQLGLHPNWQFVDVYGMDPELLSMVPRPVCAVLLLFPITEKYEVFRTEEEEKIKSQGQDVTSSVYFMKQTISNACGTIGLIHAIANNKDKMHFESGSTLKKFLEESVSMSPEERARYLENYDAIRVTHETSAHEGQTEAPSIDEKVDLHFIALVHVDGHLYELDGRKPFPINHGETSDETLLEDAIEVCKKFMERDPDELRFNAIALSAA
Summary of the method: as §1

UCHL5 = target: T5, UCHL5 (UniProt Q9Y5K5)
T5 sequence (whole entry): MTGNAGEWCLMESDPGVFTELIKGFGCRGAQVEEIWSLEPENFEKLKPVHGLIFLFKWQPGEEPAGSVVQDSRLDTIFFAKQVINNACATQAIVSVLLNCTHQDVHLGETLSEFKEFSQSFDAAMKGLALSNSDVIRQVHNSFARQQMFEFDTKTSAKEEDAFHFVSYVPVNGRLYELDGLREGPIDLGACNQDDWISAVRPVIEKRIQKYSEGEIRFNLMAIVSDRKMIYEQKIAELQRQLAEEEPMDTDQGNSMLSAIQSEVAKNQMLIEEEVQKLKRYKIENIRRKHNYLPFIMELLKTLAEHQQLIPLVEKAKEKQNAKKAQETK
Summary of the method: as §1

USP10 = USP10 (UniProt Q14694)
Chain of USP10 (Q14694 whole entry): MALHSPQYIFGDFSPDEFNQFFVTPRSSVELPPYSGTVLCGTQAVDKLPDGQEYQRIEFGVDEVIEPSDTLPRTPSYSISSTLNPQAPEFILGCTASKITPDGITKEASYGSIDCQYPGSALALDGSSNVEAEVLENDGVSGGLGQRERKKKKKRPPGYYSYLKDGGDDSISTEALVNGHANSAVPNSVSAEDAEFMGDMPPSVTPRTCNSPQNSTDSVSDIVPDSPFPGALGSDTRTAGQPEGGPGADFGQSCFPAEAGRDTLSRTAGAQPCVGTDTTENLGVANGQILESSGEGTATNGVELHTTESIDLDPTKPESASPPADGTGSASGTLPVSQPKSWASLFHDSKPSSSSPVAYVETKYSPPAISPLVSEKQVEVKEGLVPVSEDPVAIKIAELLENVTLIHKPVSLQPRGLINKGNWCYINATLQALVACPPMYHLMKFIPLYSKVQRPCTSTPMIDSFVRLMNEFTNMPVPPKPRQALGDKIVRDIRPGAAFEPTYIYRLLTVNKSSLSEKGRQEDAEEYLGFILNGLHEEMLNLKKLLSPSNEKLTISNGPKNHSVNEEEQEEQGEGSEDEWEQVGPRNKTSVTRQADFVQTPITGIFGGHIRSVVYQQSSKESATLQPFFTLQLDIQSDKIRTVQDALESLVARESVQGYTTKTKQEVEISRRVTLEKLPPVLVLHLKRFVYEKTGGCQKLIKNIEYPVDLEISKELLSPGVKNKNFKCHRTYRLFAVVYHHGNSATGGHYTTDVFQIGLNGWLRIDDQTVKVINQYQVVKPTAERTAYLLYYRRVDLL
Summary of the method: as §1

USP15 = target: T6, USP15 (UniProt Q9Y4E8)
T6 sequence (whole entry): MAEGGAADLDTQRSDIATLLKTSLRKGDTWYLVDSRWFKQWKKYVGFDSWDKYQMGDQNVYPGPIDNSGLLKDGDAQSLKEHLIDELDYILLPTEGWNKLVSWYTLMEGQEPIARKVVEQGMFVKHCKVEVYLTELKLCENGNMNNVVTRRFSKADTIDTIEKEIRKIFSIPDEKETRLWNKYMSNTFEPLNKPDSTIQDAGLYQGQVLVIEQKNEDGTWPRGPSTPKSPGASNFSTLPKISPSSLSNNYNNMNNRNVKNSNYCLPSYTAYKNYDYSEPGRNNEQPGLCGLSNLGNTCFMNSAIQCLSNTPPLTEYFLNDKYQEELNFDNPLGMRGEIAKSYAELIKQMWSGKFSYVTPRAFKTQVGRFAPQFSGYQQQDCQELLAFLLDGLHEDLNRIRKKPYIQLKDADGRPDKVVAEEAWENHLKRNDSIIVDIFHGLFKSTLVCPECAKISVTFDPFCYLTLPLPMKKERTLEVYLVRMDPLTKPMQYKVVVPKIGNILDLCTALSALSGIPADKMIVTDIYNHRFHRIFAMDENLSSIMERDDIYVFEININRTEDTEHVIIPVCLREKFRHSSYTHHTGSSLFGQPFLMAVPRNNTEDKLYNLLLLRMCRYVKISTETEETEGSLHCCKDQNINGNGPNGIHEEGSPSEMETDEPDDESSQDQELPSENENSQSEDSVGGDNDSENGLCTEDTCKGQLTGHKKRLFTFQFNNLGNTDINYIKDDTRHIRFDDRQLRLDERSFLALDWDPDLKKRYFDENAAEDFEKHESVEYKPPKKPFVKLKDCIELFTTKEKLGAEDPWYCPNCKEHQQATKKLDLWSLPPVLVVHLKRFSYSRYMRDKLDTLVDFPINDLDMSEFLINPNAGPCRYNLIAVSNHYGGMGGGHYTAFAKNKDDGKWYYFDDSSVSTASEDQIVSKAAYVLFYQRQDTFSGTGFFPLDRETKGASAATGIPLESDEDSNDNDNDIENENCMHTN
Summary of the method: as §1

USP16 = USP16 (UniProt Q9Y5T5)
Chain of USP16 (Q9Y5T5 whole entry, looked up): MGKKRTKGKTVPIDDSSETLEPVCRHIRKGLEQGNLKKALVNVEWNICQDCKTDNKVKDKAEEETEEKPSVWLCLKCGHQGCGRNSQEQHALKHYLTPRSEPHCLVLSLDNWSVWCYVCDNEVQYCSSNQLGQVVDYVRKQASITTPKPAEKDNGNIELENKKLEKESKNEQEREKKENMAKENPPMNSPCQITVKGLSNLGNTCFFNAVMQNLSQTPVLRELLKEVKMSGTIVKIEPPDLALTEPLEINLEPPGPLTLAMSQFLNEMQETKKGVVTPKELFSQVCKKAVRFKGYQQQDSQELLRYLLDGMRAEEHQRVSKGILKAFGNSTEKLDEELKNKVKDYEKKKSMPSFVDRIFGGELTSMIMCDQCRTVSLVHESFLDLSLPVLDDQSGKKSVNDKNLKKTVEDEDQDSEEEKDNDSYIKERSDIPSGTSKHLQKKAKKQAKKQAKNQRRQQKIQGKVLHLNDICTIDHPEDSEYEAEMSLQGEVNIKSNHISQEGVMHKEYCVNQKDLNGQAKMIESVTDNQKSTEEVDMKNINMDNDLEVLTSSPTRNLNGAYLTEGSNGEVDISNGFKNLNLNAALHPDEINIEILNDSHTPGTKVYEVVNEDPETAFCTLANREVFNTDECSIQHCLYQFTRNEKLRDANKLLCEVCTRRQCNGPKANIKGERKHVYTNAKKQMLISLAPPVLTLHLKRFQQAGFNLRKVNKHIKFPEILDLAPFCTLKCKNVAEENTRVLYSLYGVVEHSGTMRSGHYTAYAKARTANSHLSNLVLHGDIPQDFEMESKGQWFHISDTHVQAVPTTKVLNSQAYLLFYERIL
Summary of the method: as §1

Measured: log2 ratio of Biotin-Ahx-Ub-VS probe labelling

Cc1cc(NC(=O)CCl)n(-c2ccccc2)n1
active: UCHL1 -1.18
inactive: OTUD6B -0.0228 | OTUD7B -0.528 | PRPF8 0.173 | PSMD7 0.00596 | UCHL3 0.614 | UCHL5 -0.0207 | USP10 -0.234 | USP15 -0.2 | USP16 -0.321
